Consider nine molecules from PubChem BioAssay (NCATS).

“And” between values parts separate entries of the source, which are not always exact repeats. Identical values can stand only once. Results filed as inconclusive are left out. The source made the active and inactive calls. Unless noted, the call rests on the fitted dose curve; in most records, active means well fitted inhibition curve with a large enough effect; inconclusive means small, poorly fitted or top-dose-only effect; inactive means flat fitted curve, though single readings scatter.

Experiment [1] in a line: qHTS drug screen for cell cycle checkpoint inhibitors in PARPi-resistant BRCA-mutant ovarian cancer cell lines. (AID 1963452; calls by dose curve). The settings on record: PEO1/OlaR viability, CellTiter-Glo luminescence, 96 h; for Z-AUC: stronger effect = lower value. The gist of the method: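 PEO1, PEO4 and PEO1/OlaR ovarian cancer cells, 600 per well, exposed 96 h at 37C to a dilution series. Viability read by CellTiter-Glo luminescence, normalized to DMSO and empty wells; activity summarized as Z-AUC.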
For orientation: qHTS replaces the single test concentration by a dilution series.

The nature of experiment [2]: qHTS profiling for inhibitors of Plasmodium falciparum proliferation (AID 504749). Further: nearly all actives have a fitted effect of over 60% in size. Particulars: P. falciparum in erythrocytes, SYBR Green DNA, 72 h. An excerpt: (§1) NIH National Institute of Allergy and Infectious Diseases [NIAID] NIH Chemical Genomics Center [NCGC] MLPCN Grant: None Assay Provider: Xinzhuan Su, NIAID NCGC Assay Overview: Plasmodium falciparum is a virulent malarial parasite that kills 1-2 million people worldwide each year. Transmitted by mosquitoes, the sporozoite form of the parasite enters the blood stream to infect hepatocytes, where they become merozoites that infect red blood cells (erythrocytes). Within erythrocytes, merozoites begin a […] cycle of growth and division, after which the parasite is released to infect new red blood cells. Gametocytes, which form within erythrocytes as well, circulate in the bloodstream and are ingested by the mosquito, thereby completing the life cycle. To profile malarial isolates for differential chemical responses and to identify inhibitors of malarial growth, an assay that measures P. falciparum growth and replication within erythrocytes was employed. This assay uses a DNA binding fluorescent dye (SYBR Green) to detect parasite DNA following cell lysis. Because mature erythrocytes lack DNA, only Plasmodium-derived DNA is detected.
(§2) NCGC Assay Protocol Summary: The SYBR Green viability assay was adapted from a method described previously (Plouffe et al., 2008). For screening 3 ul culture medium was dispensed into 1536 well black clear bottom plates (Aurora Biotechnologies) using a Multidrop Combi (Thermo Fisher Scientific Inc.), 23 nL compounds in DMSO were added by a pin tool (Kalypsys), and 5 ul of erythrocytes infected with P. falciparum (0.3% parasitemia, 2.5% hematocrit final concentration) were added. The plates were incubated at 37 C in a humidified incubator in 5% CO2 for 72 h, and 2 ul lysis buffer (20 mM Tris HCl, 10 mM EDTA, 0.16% saponin, 1.6% triton X, 10X SYBR Green I supplied as 10,000X […] by Invitrogen) was added to each well. The plates were mixed for 25 sec with gentle shaking and incubated overnight at room temperature in the dark. The following morning, fluorescence intensity at 485(14) nm excitation and 535(25) nm emission wavelengths was measured on an EnVision (Perkin Elmer) plate reader. Plate reads were normalized relative to the control inhibitor (0.29 uM artemisinin) and vehicle (DMSO) wells present on each plate and then corrected by an algorithm using vehicle-only control plates at the beginning and end of the compound plate stack.

The next experiment has as its system 3D7. The description is as above. Particulars: P. falciparum in erythrocytes, SYBR Green DNA, 72 h.
Description: as §1, §2

A further experiment deals with 7G8. The description is as above. The settings on record: P. falciparum in erythrocytes, SYBR Green DNA, 72 h.
Description: as §1, §2

In a further experiment the test system is AA1029. Described as above. Particulars: P. falciparum in erythrocytes, SYBR Green DNA, 72 h.
Description: as §1, §2

A further experiment deals with AS120. Described as above. The settings on record: P. falciparum in erythrocytes, SYBR Green DNA, 72 h.
Description: as §1, §2

The test system of the next experiment is ATS189. Described as above. The settings on record: P. falciparum in erythrocytes, SYBR Green DNA, 72 h.
Description: as §1, §2

Another experiment relates to ATS95. The description is as above. The settings on record: P. falciparum in erythrocytes, SYBR Green DNA, 72 h.
Description: as §1, §2

The test system of a further experiment is C2A. Described as above. The settings on record: P. falciparum in erythrocytes, SYBR Green DNA, 72 h.
Description: as §1, §2

A further experiment relates to CP185. The experiment is described as above. Particulars: P. falciparum in erythrocytes, SYBR Green DNA, 72 h.
Description: as §1, §2

Setting [3] is: measured here: PEO1 parental Z-AUC.
Potency means the concentration at half of the fitted maximal effect.

On to `Clc1cc2c(NC3CCCC3)nnc(-c3ccncc3)c2cc1Cl`, for which the figures for the Z-AUC in experiment [1], in [1] (setting [3]) and in [1] (measured here: PEO4 Z-AUC) were -0.0819 (inactive), 0.551 and 0.556, respectively.
On the same counts, the results for `Cc1cccc(Oc2cnc(=O)[nH]c2)c1` are -0.692 (inactive), -0.81 and -0.687.
With `C[C@H]1Oc2cc(cnc2N)-c2c(nn(C)c2C#N)CN(C)C(=O)c2ccc(F)cc21`, the Z-AUC in [1] is 0.784 (inactive) and 2.21 (inactive); in experiment [1] (setting [3]), -0.00425 and 0.761; in experiment [1] (measured here: PEO4 Z-AUC), -0.356 and 0.596.
For `CN[C@@H]1[C@H](O[C@H]2[C@H](O[C@@H]3[C@@H](O)[C@H](O)[C@@H](N=C(N)N)[C@H](O)[C@H]3N=C(N)N)O[C@@H](C)[C@]2(O)C=O)O[C@@H](CO)[C@H](O)[C@H]1O`, the Z-AUC in experiment [1] was 1.52 (inactive); in experiment [1] (setting [3]) it was 0.947; in experiment [1] (measured here: PEO4 Z-AUC), 1.26.
With `NC[C@@](O)(c1ccc(Cl)cc1)c1ccc(-c2cn[nH]c2)cc1`, the Potency in [1] was 13800 nM (active). The Z-AUC in experiment [1] (setting [3]) is -1.09; in [1] (measured here: PEO4 Z-AUC), -1.28.
Turning to `Cc1ccc([N+](=O)[O-])cc1S(=O)(=O)N(C)/N=C/c1cnc2ccc(Br)cn12`, the Z-AUC in experiment [1] is -2.4 (inactive); in [1] (setting [3]) it was -2.53; in experiment [1] (measured here: PEO4 Z-AUC), -2.56.
On the same counts, the results for `CC[C@H](NC(=O)[C@H](CS(=O)(=O)CC1CC1)N[C@@H](c1ccc(F)cc1)C(F)(F)F)C(=O)C(=O)NC1CC1` are 0.263 (inactive), 1.63 and 1.51.
As for `CC(=O)O[C@H]1C(=O)[C@@]2(C)[C@H]([C@H](OC(=O)c3ccccc3)[C@]3(O)C[C@H](OC(=O)[C@H](O)[C@@H](NC(=O)c4ccccc4)c4ccccc4)C(C)=C1C3(C)C)[C@]1(OC(C)=O)CO[C@@H]1C[C@@H]2O`, the Potency is 355 nM (active) in experiment [2] (parasite line A); 251 nM (active) in experiment [2] (parasite line B); 282 nM (active) in the experiment with 3D7; 398 nM (active) in the experiment with 7G8; 562 nM (active) with AA1029; 398 nM (active) in the experiment on AS120. Besides, the Potency with ATS189 was 631 nM (active); in the experiment with ATS95, 631 nM (active); in the experiment on C2A, 355 nM (active); in the experiment on CP185, 199 nM (active).
Consider `CC[C@]1(O)CC2CN(CCc3c([nH]c4ccccc34)[C@@](C(=O)OC)(c3cc4c(cc3OC)N(C)[C@H]3[C@@](O)(C(=O)OC)[C@H](OC(C)=O)[C@]5(CC)C=CCN6CC[C@]43[C@@H]65)C2)C1` (stereo partly specified), for which the Potency in [2] (parasite line A) was 2510 nM (active); in [2] (parasite line B), 3980 nM (active); in the experiment on 3D7, 794 nM (active); in the experiment on 7G8, 1120 nM (active); in the experiment with AA1029, 1410 nM (active); in the experiment on AS120, 2510 nM (active). Also, the Potency in the experiment with ATS189 is 4470 nM (active); in the experiment on ATS95, 3550 nM (active); in the experiment with C2A it was 2820 nM (active); in the experiment on CP185, 3550 nM (active).
